# Rab9 promoter act = activates the Rab9 promoter; Huh7 Rab9 promoter-luciferase reporter, luminescence, 24 h; Potency, µM (titrated, usually from 9.22 µM), usual class: activators; actives 2.8% (n = 320,000); further: nearly all actives have a fitted effect of over 60% in size
#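 Rab9 promoter-driven luciferase in stably transfected Huh7 cells; 1500 cells/well rested 2 h, exposed to compound in DMSO for 24 h at 37 °C, 5% CO2. Luminescence read 10 min after adding luciferase reagent at ambient temperature.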
# NPC1 prom act = activates the NPC1 promoter; Huh7 NPC1 promoter luciferase reporter, 24 h; Potency, µM (top dose mostly 9.22 µM), most hits filed as activators; actives 2.4% (n = 320,000); further: nearly all actives have a fitted effect of over 60% in size
#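 Readout is luciferase luminescence, reflecting NPC1 promoter activation in stably transfected Huh7 cells after 24 h compound exposure at 37 °C in reduced-serum medium with 10% FBS.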
# SMN2 splice enh = increases expression of the SMN2 splice variant; HEK293 SMN2-luciferase splicing reporter, luminescence, 30-36 h; AID 1458; actives 2.8% (n = 210,000); Potency, µM (highest dose often 46.1 µM), hits mostly activators; further: nearly all actives have a fitted effect of over 55% in size
#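 HEK293 cells carry an SMN2 minigene-luciferase reporter in which exon 7 inclusion puts luciferase in frame. Cells were seeded at 2000 cells/well, attached for 10-12 hours, then exposed to compounds for 30-36 hours at 37C before ONE-Glo luminescence.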
# ELG1 repair inh = blocks ELG1-dependent DNA repair in HEK293T cells. HEK293T ELG1-luciferase reporter, luminescence, 16 h; DNA damage induced by 5-fluorouridine. Potency, µM (series often up to 46.1 µM), hits mostly inhibitors. actives 2.3% (n = 330,000). AID 504467; further: nearly all actives have a fitted effect of over 55% in size
#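 Reporter activity after DNA damage by 5-fluorouridine is monitored. Compound-treated cells incubate 16 hr at 37 °C, then ONE-Glo is added for 30 min before luminescence reading.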
# FLuc counter = inhibits or activates purified firefly luciferase, miR-21 counter-screen; purified FLuc, Km substrates, luminescence inhibition; Potency, µM (highest dose often 57.5 µM), actives largely listed as inhibitors; actives 6.9% (n = 360,000); AID 588342; further: nearly all actives have a fitted effect of over 55% in size
# Target sequence (P08659 whole entry, looked up): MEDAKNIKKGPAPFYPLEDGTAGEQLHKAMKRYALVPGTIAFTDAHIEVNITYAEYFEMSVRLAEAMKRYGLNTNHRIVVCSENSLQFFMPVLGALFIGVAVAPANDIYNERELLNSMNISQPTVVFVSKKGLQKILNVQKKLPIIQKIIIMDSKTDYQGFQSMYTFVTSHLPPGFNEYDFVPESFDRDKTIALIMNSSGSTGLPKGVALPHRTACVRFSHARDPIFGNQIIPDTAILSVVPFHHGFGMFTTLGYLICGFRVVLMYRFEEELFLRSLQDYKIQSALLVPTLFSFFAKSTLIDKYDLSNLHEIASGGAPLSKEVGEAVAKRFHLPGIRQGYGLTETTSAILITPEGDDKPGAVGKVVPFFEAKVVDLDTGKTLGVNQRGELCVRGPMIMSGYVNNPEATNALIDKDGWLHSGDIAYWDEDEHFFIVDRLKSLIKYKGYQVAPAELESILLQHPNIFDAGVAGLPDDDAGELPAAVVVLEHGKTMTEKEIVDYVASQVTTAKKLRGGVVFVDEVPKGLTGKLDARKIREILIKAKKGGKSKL
#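 Biochemical qHTS of compounds, final roughly 60 µM downward over six points, against 10 nM purified firefly luciferase using Km concentrations of substrates (10 uM D-luciferin, 10 uM ATP) in Tris acetate pH 7.5 buffer; luminescence output.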
# ELG1 genotoxic = induces genotoxicity in HEK293T cells with luciferase-tagged ELG1 | Potency, µM (doses to about 46 µM), actives largely listed as activators | HEK293T ELG1-luciferase reporter, luminescence, 16 h | actives 1.3% (n = 330,000); further: nearly all actives have a fitted effect of over 60% in size
#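 After overnight (16 hr) compound treatment at 37 °C, ELG1-luciferase HEK293T cells were lysed with ONE-Glo; luminescence quantified 30 min later at room temperature.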
# A number is an active result; i = inactive; ? = inconclusive; nt = no result shown; ! = not confirmed by another sample; [ ] = dose if it differs, or a comment. Sampled rows, rich in hits. Any-hit rate of the full collection: about 9.2%. The call rests on the fitted dose curve; in most records, active means well fitted curve in the direction sought with a large enough effect; inconclusive means small, poorly fitted or top-dose-only effect, or another doubt; inactive means no such curve, though single readings can be large; an effect the other way counts as inactive or inconclusive.
SMILES,Rab9 promoter act,NPC1 prom act,SMN2 splice enh,ELG1 repair inh,FLuc counter,ELG1 genotoxic
CCOC(=O)C1=C(COC(=O)COc2ccc(OCC)cc2)NC(=O)NC1C (stereo not given),i,i,nt,?,i,i
O=C(NCc1ccccc1)c1ccc(-c2ccccc2F)o1,?,i,31.6µM,?,13.5µM,13µM
COC(=O)c1ccc2nc(NC(=O)CSCC(=O)OCC(=O)c3ccccc3)sc2c1,i,i,i,?,17µM,i
Cc1ccc(S(=O)(=O)Nc2cc3c(cc2NCc2ccccc2)n(C)c(=O)n3C)cc1,nt,nt,14µM,nt,?,nt
COc1ccc(CCn2c(N)c(C(=O)NCc3ccco3)c3nc4ccccc4nc32)cc1,i,i,i,20.6µM,i,i
O=C(N/N=C/c1ccccn1)c1ccc(Cl)c(Cl)c1,i,i,nt,?,?,20.6µM
O=C(NNc1nc2ccccc2s1)Nc1ccccc1,?,3.2µM,14µM,?,?,?
CC(=O)Nc1ccc(-c2csc(NC(=O)C3=COCCO3)n2)cc1,?,i,nt,i,i,i
COc1ccc(N2CCN(C(=O)CSc3nnnn3-c3ccc4c(c3)OCCO4)CC2)cc1,i,i,i,23.1µM,i,i
CC(=O)Nc1ccc(NC(=O)c2cc(C)nn2-c2ccccc2)cc1,i,i,i,i,i,i
COC(=O)C1=C(C(=O)OC)[C@@H]2N(C)c3ccc(OC)cc3[C@@]23C[C@@H](C(=O)OC)N(S(=O)(=O)c2ccc(C(F)(F)F)cc2)C3=N1,nt,nt,i[9.22 µM],nt,nt,nt
Oc1c(C(c2ccccc2Cl)N2CCC(O)CC2)sc2nc(-c3ccco3)nn12 (stereo not given),nt,nt,nt,nt,i,nt
COc1ccc(/C=C/C(=O)Nc2ccc(OC)nc2)cc1,i,i,i,i,7.6µM,i
COc1ccc2c(c1)c1c(c(=O)n(-c3cc(Cl)ccc3C)c(=O)n1Cc1ccc(F)cc1)n2C,nt,nt,nt,nt,i,nt
COc1ccc(-c2cc(N)n(S(=O)(=O)c3c(F)c(F)c(F)c(F)c3F)n2)cc1OC,i,i,i,23.1µM,?,i
CCC(=O)Nc1ccc(C(=O)COC(=O)c2nc3nccc(C)n3n2)cc1,i,i,nt,i,i,i
O=C(NCc1cn2ccccc2n1)C1CCC(=O)N(Cc2ccccc2F)C1 (stereo not given),i,i,nt,i,i,i
CCOc1ccc(NC(=O)c2cn3c4c(ccc(Cl)c4c2=O)OC(C)C3)cc1 (stereo not given),nt,nt,nt,nt,i,nt
C=CCn1c(CCNC(=O)c2ccc(Cl)c(Cl)c2)nnc1SCCOc1ccc(OC)cc1,i,i,i,16.4µM,i,i
O=C(/C=C/c1ccc(F)cc1)Nc1nc2ccccc2[nH]1,0.63µM,1.3µM,11µM,?,?,?
CCOc1ccc(NC(=O)C2CCCN(S(=O)(=O)c3cccc4nsnc34)C2)cc1 (stereo not given),i,i,i,23.1µM,i,i
Cc1ccc(C)c(-c2csc(NC(=O)c3cnccn3)n2)c1,i,i,i,?,i,i
Cc1nnc(SCC(=O)Nc2nccs2)n1N,i,i,nt,i,i,i
Cc1nc2nc(-c3cccs3)cn2nc1C,0.5µM,1.4µM,14µM,?,11µM,?
Cc1ccc(-n2nnnc2SCn2nnc3ccccc3c2=O)cc1,3.5µM,?,i,?,13µM,16µM
SMILES,Rab9 promoter act,NPC1 prom act,SMN2 splice enh,ELG1 repair inh,FLuc counter,ELG1 genotoxic
Cc1ccc(C2CCN(C(=O)Nc3ccccc3)C2)cc1 (stereo not given),4µM,4.5µM,?,?,12µM,?
O=c1[nH]c2cc(Cl)c(Cl)cc2[nH]c1=O,i,i,11µM!,nt,nt,nt
COc1ccc(CNC(=O)c2nn(-c3ccccc3C)nc2CO)cc1,nt,nt,i,nt,i,nt
COc1ccc(-n2nnc(-c3nsc(NC(=O)c4cccc(C)c4)n3)c2C)cc1OC,nt,nt,nt,nt,i,nt
CC(C)(C)c1ccc(OCC(=O)N2CCCCCC2)c(Br)c1,?,?,13µM,?,15µM,?
Cc1sc(NC(=O)C2CCCCC2C(=O)O)c(C(N)=O)c1-c1ccccc1 (stereo not given),3.5µM,1.6µM,i,?,3.4µM,?
CNC(=O)C1CCC(Cn2c(=O)c3sccc3n(CC(=O)Nc3ccc(C)c(F)c3)c2=O)CC1 (stereo not given),nt,nt,nt,nt,i,nt
O=C(Nc1sc2c(c1C(=O)NCc1ccccc1)CCCC2)c1cc(=O)c2ccccc2o1,nt,nt,i,nt,i,nt
CCN(CC)c1ccc(/C=N/NC(=O)c2cc3ccccc3[nH]2)cc1,i,i,nt,i,12µM,i
CCn1c(=O)cc(SCC(=O)N2CCN(C(=O)c3ccco3)CC2)c2ccccc21,i,i,?,?,i,?
CCn1cc(/C=N\NC(=O)c2c[nH]c3ccccc23)c(C)n1,i,i,i,?,21µM,i
Cc1ccc(S(=O)(=O)O[C@H]2CC(C(C)(C)C)CC[C@@H]2c2ccccc2)cc1 (stereo not given in full),nt,nt,i[9.22 µM],nt,nt,nt

# Bioassay records from PubChem BioAssay.
